Bioassay records as filed in PubChem.
Compounds with a hit are over-represented: about 1.8% of the library has one in this group of screens.
PME-1 primary = PME-1 inhibitors via competitive probe labeling, primary screen, biochemical, fluorescence polarization, FP-Rh probe, HTS; 320,000 tested, 0.53% active; inhibition, % at 5.9 µM; AID 2130, 2009; recombinant PME-1; Protein phosphatase methylesterase 1 (Homo sapiens), Q9Y570;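 active = inhibition above the campaign mean of all compounds plus 3 SD, cut at about 26% in these data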;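 note: competitive labeling of PME-1 active site by serine hydrolase directed probe; 0% = PME-1 with DMSO and 100% = wells lacking PME-1 enzyme; inhibitors block probe labeling so polarization falls and inhibition rises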
Target sequence (Q9Y570 whole entry, looked up): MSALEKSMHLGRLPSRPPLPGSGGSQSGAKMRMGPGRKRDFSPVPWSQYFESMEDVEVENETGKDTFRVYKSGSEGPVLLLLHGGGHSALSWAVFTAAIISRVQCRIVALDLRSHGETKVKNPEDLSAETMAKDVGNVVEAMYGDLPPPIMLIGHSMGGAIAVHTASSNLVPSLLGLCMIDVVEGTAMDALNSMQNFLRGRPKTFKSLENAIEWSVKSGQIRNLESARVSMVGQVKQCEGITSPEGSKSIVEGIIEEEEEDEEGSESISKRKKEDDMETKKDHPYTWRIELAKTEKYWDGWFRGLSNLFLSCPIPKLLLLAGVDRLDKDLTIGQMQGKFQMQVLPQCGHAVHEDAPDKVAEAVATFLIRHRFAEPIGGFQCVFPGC
PP5 primary = PP5 phosphatase inhibitors, primary screen, biochemical, fluorescence. 320,000 tested, 0.18% active. Serine/threonine-protein phosphatase 5 (Homo sapiens), P53041. purified PP5c, OMFP substrate fluorescence. inhibition, % at 6.7 µM;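 active = inhibition above the campaign's mean inhibition across all tested compounds plus 3 SD, cut at about 9.5% in these data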;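 note: 0% = DMSO only and 100% = 100 µM cantharidin control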
LYPLA1 counter = LYPLA1 inhibitors, primary screen, counter-screen for PME1 inhibitor project, biochemical, fluorescence polarization, FP-Rh probe ABPP. Acyl-protein thioesterase 1 (Homo sapiens), O75608. recombinant LYPLA1. inhibition, % at 5.9 µM. 320,000 tested, 0.16% active. AID 2174, 2009;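 active = inhibition above the mean of all tested compounds plus 3 SD, set per campaign, cut at about 14% in these data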;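 note: inhibitors block serine hydrolase probe labeling of LYPLA1 so polarization falls; 0% = enzyme with DMSO and 100% = wells lacking LYPLA1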
PP1 inh = PP1-alpha phosphatase inhibitors, primary screen, counter-screen for PP5 inhibitor project, biochemical, fluorescence, OMFP substrate, single point; Serine/threonine-protein phosphatase PP1-alpha catalytic subunit (Homo sapiens), P62136; purified PP1alpha; inhibition, % at 6.7 µM; 320,000 tested, 0.9% active;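 active = inhibition above the mean inhibition of all tested compounds plus 3 SD, computed separately for each screening campaign, cut at about 15% in these data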
Fam108B counter = mouse Fam108B serine hydrolase inhibitors, primary screen, counter-screen for RBBP9 inhibitor project, biochemical, fluorescence polarization; recombinant Fam108B, FP-Rh probe fluorescence polarization; inhibition, % at 9.51 µM; 300,000 tested, 0.33% active; AID 1947, 2009;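 active = inhibition above the screen mean inhibition plus 3 SD, computed separately per campaign, cut at about 18% in these data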;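 note: inhibitors lower polarization as less probe binds the enzyme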
LYPLA2 counter = LYPLA2 inhibitors, primary screen, counter-screen for PME1 inhibitor project, biochemical, fluorescence polarization, FP-Rh probe ABPP | Acyl-protein thioesterase 2 (Homo sapiens), O95372 | recombinant LYPLA2 | inhibition, % at 5.9 µM | 320,000 tested, 0.38% active | AID 2177, 2009;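 active = inhibition above the screen-wide mean plus 3 SD, limit set per campaign, cut at about 26% in these data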;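 note: 0% = LYPLA2 with DMSO and 100% = wells lacking LYPLA2 enzyme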
LYPLA2 conf = LYPLA2 inhibitors, retest, confirmation, counter-screen for PME1 inhibitor project, biochemical, fluorescence polarization, FP-Rh probe ABPP | shares compounds with LYPLA2 counter | 1,100 tested, 72% active | inhibition, % at 5.9 µM | recombinant LYPLA2;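 active = mean inhibition across replicates above the hit cutoff set in the primary screen, cut at about 26% in these data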;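 note: blocked labeling of the enzyme by serine hydrolase FP-Rh probe lowers polarization; 0% = enzyme with DMSO and 100% = wells lacking LYPLA2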
LYPLA2 gel ABPP = LYPLA2 inhibitors in proteome, late-stage follow-up, gel-based competitive ABPP, fluorescence, assay provider; 150 tested, 30% active; rhLYPLA2 in mouse brain proteome, gel ABPP FP-Rh; AID 652029, 2013; inhibition, % at 20 µM; shares compounds with LYPLA2 counter;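 active = inhibition of LYPLA2 enzyme probe labeling above about 50%, limit read from the data; inactive = inhibition below that limit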;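 note: loss of FP-Rh probe labeling of the LYPLA2 gel band measured as band density; 0% = DMSO only control band and 100% = blank gel background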
Numbers without * were called inactive.

`CC/C(C)=C1\SC(N2CCN(c3cccc(C(F)(F)F)c3)CC2)=NC1=O` gave PME-1 primary -5, PP5 primary 1, LYPLA1 counter 3, PP1 inh 7, Fam108B counter 1, LYPLA2 counter 33* and LYPLA2 conf 31*.
`CC1CCCN(CCCNC(=O)c2cn(C)c3ccc(S(=O)(=O)N(C)C4CCCCC4)cc3c2=O)C1` (stereo unspecified) gave PME-1 primary 11, PP5 primary 2, LYPLA1 counter 2, PP1 inh 6, Fam108B counter 1 and LYPLA2 counter -1.
`CCOc1ccc(S(=O)(=O)NCCC(=O)N2CCCC(C)C2)cc1` (stereo unspecified) gave PME-1 primary 5, PP5 primary 0, LYPLA1 counter 1, PP1 inh -1, Fam108B counter 2 and LYPLA2 counter 2.
For NC(=O)C1(N2CCCCC2)CCN(C(=O)CSc2nc3ccccc3s2)CC1 the results were PME-1 primary 4, PP5 primary -2, LYPLA1 counter 4, PP1 inh 2, Fam108B counter 4, LYPLA2 counter 32* and LYPLA2 conf 31*.
Screening COc1cc2c(C#N)c(N3CCCCC3)nc(N)c2c(N)n1 returned PME-1 primary 16, PP5 primary 5, LYPLA1 counter 2, PP1 inh 2, Fam108B counter 8 and LYPLA2 counter -2.
For COc1ccc(C(=O)NC(=S)NCc2cccnc2)cc1[N+](=O)[O-] the results were PME-1 primary -6, PP5 primary 1, LYPLA1 counter 12, PP1 inh 2, Fam108B counter 2, LYPLA2 counter 35* and LYPLA2 conf 24.
C=C1CCN([C@@H](Cc2ccccc2)C(=O)NCCCc2ccccc2)S(=O)(=O)c2ccccc21 was read as PME-1 primary -3, PP5 primary 3, LYPLA1 counter -2, PP1 inh 8, Fam108B counter -4 and LYPLA2 counter -8.
CCOC(=O)c1c(NC(=O)CSc2nnc3c(n2)[nH]c2ccc(F)cc23)sc(C(C)=O)c1C was read as PME-1 primary 12, PP5 primary 2, LYPLA1 counter -4, PP1 inh -4, Fam108B counter -4 and LYPLA2 counter 1.
For CCCOc1ccc(-c2csc3ncn(Cc4ccc(C(=O)O)cc4)c(=O)c23)cc1 the results were PME-1 primary -8, PP5 primary -2, LYPLA1 counter -5, PP1 inh 3, Fam108B counter -2, LYPLA2 counter 30* and LYPLA2 conf 33*.
`COc1ccc(C=Nc2ccc3[nH]ncc3c2)c(O)c1` gave PME-1 primary 0, PP5 primary 1, LYPLA1 counter 1, PP1 inh -2, Fam108B counter -1 and LYPLA2 counter 1.
For Cc1nc(-c2ccc(S(=O)(=O)N3CCCN(CCc4ccccc4)CC3)s2)cs1 the results were PME-1 primary 2, PP5 primary 0, LYPLA1 counter 8, PP1 inh -1, Fam108B counter 0, LYPLA2 counter 61*, LYPLA2 conf 68* and LYPLA2 gel ABPP 50*.
`COc1ccc(C(=O)NC(=S)Nc2cccc3ncccc23)cc1[N+](=O)[O-]` gave PME-1 primary -127, PP5 primary 1, LYPLA1 counter 6, PP1 inh 4, Fam108B counter 2, LYPLA2 counter 48*, LYPLA2 conf 51* and LYPLA2 gel ABPP 38.
